# Compound activity as filed in PubChem BioAssay.
# Cycloheximide cs: counter-screen hit for Shiga toxin inhibitors, cycloheximide; cell reporter, cycloheximide protein synthesis inhibition counterscreen; max response, %; 300,000 compounds, 12% hits; AID 2314; in the data active = max response mostly above about 13%, no sharp cut-off; inactive = mostly below about 14%; note: read at 38.3 µM for the half of the compounds with a filed dose; 0% is about no effect
# Pf growth 48h: inhibits P. falciparum growth in the first generation, 48 h. P. falciparum luciferase growth in erythrocytes, 48 h. 310,000 compounds, 5.9% hits. Potency, µM (titrated, usually from 28.7 µM), inactives show at the highest dose activity change, negative = inhibition, most hits filed as inhibitors; note: potency is the fitted concentration of half-maximal effect; % is set by controls: 0 for no effect and ±100 for the full control effect
#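 Parasite viability was followed by luminescence of a genomically integrated firefly luciferase. Cultures held 0.1% parasitemia at 2% hematocrit (final), incubated under 5% CO2 at 37 C.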
# Pf growth 96h: P. falciparum growth inhibition at 96 hours. P. falciparum luciferase reporter growth, 96 h. Potency, µM (top dose mostly 28.7 µM), for inactives: top-dose activity change, negative = inhibition, hits mostly inhibitors. 320,000 compounds, 6.9% hits. AID 504834; note: potency is the fitted concentration of half-maximal effect; % is set by controls: 0 for no effect and ±100 for the full control effect
#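 Two-generation exposure (96 h) targets delayed-death phenotype. Reporter parasites carrying integrated firefly luciferase, in red cells at 2% hematocrit and 0.05% parasitemia final, kept at 37 C, 5% CO2; luminescence loss indicates inhibition.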
# Shiga toxin inh: inhibitors of Shiga toxin in Vero cells. Vero cells, Shiga toxin protein synthesis inhibition reporter. inhibition, % at 38.7 µM. 290,000 compounds, 9.2% hits. AID 2315; in the data active = inhibition mostly above about 28%, no sharp cut-off; inactive = mostly below about 43%; note: 0% is about no effect
# Starred values were filed as active, the others as inactive; ? = inconclusive; · = not tested or not shown; [ ] = another dose, or the depositor's remark. In the library only some 21% were active in any assay of this set; here they are far more common. Unless noted, calls come from the whole dose curve; as a rule, active = well fitted inhibition curve with a large enough effect; inconclusive = small, poorly fitted or top-dose-only effect, or another doubt; inactive = no such curve, though single readings can be large or run the other way.
SMILES,Cycloheximide cs,Pf growth 48h,Pf growth 96h,Shiga toxin inh
CCOC(=O)c1c(-c2cccs2)csc1NC(=O)CC(C)C,8,?,·,-12
O=C(O)COc1cccc2c1CCC=C2CCO/N=C(\c1ccccc1)c1cccnc1,-4,·,·,1
Cc1ccc(O)c(CN2CCN(c3ccccc3)CC2)c1,-2,2.6µM*,90%,11
Cc1ccc(NC(=O)CN(C)S(=O)(=O)c2ccc(Br)s2)cc1F,21*,13%,22%,44*
CC1=C(C(=O)OC(C)C)C(c2ccccc2)NC(=O)N1C (stereo not drawn),-2,-4%,9.3µM*,-23
CCS(=O)(=O)N1CCC(C(=O)NCc2cccs2)CC1,-1,0%,7.4µM*,-7
O=C(NN=C1CCCC1)c1cc(O)cc(O)c1,5,19%,?,-30
O=C(N/N=C/c1c(O)ccc2ccccc12)c1[nH]ncc1Br,44*,12µM*,12µM*,82*
COc1ccc(Nc2c3c(nc4ccc(C)cc24)CCC3)cc1,-4,8.3µM*,-2%,-5
C/C(=N/NC(=O)c1nnn(-c2nonc2N)c1-c1ccccc1)c1ccncc1,-3,17%,7.4µM*,-15
O=C(Nc1nc(-c2cc3ccccc3oc2=O)cs1)c1ccco1,12,27%,41%,20
O=C(NCc1csc(-c2ccccc2)n1)c1ccco1,27*,·,100%,60*
O=C(COC(=O)COc1ccccc1)NC1CCCC1,·,1%,5%,·
N#C/C(=C\c1ccc(N2CCOCC2)o1)C(=O)NCC1CCCO1 (stereo not drawn),-5,?,-18%,24
Nc1nnc(SCC(=O)Nc2sc3c(c2C(=O)c2ccccc2)CCCC3)s1,-1,-18%,?,-7
N/C(=N\OC(=O)CC(c1ccccc1)c1ccccc1)c1cccnc1,-2,?,-1%,10
Cc1cc(N2Cc3ccccc3C2)ccc1C=O,19*,-26%,?,70*
CC(CCc1ccccc1)NC(=O)CN1C(=O)NC2(CCCCC2C)C1=O (stereo not drawn),·,-20%,-14%,·
CCNC(=S)N=Nc1c(O)[nH]c2ccc([N+](=O)[O-])cc12,4,?,6.6µM*,-5
CC(NC(=O)C1CCN(C(=O)Nc2ccccc2)CC1)c1ccccc1 (stereo not drawn),·,-1%,18%,·
COc1cc2c3nnc(-c4ccccc4)c-3cn(Cc3ccc(F)cc3)c2cc1OC,-7,-37%[1.15 µM],?,-7
CC[n+]1ccc(/C=C/c2c[nH]c3ccccc23)cc1,-2,0.52µM*,?,1
CC(=O)NC(Cc1ccc(F)cc1)C(=O)NC1CCN(C(=O)Nc2ccccc2C)CC1 (stereo not drawn),2,-23%,22%,-20
C[C@@H]1C(=O)OC[C@H]1NC(=O)OCc1ccccc1,·,?,69%,·
CN(C)/C=N/c1c(C#N)cnn1-c1ccccc1,-1,·,·,-8
SMILES,Cycloheximide cs,Pf growth 48h,Pf growth 96h,Shiga toxin inh
O=C(NCc1ccco1)C(c1ccccc1)N(C(=O)Cc1cccs1)c1ccccc1F (stereo not drawn),23,-16%,?,19
COc1ccc(C#Cc2ccc3c(=O)c4ccccc4n(C)c3c2)cc1,4,-41%,8.3µM*,17
N#CC1=C(O)C(c2ccccc2)n2c1nc(=O)c1ccccc12 (stereo not drawn),-5,?,?,-5
Cc1c(C(=O)OCC(=O)Nc2ccc3c(c2)OCO3)cccc1[N+](=O)[O-],15,12%,13%,11
COc1ccc(/C=C/C(=O)c2ccc(OC)cc2OC)cc1,37*,3µM*,1.7µM*,48*
Cc1cccc(NC(=O)c2ccc(Cl)c(S(=O)(=O)N3CCCC3)c2)n1,54*,?,7.4µM*,59*
COc1ccc(-c2c(-c3ccccc3)c(C(=O)C(=O)NCCCN(C)C)n3ccc4cc(OC)c(OC)cc4c23)cc1OC,-7,·,2.9µM*,-10
COCc1c(C(=O)N2CCN(CCOc3ccccc3)CC2)oc2ccccc12,·,-22%,-2%,·
Clc1ccc(/C=N/NC(=Nc2ccccc2)c2ccccn2)c(Cl)c1,41*,33%,-38%,124*
Cc1ccsc1C(=O)N1CCCC(CCC(=O)N2CCN(c3ccccn3)CC2)C1 (stereo not drawn),-2,?,-14%,-7
CC(=O)Nc1ccc(NC(=O)C2CCCCN2S(=O)(=O)c2ccc(C(C)(C)C)cc2)cc1 (stereo not drawn),-1,?,15%,3
